Assay [1] can be described thus: qHTS RealTime-Glo MT Cell Viability Assay in HEK293 cells - 40 hour (AID 1224874). Note: nearly all actives have a fitted effect of over 50% in size. Note: potency is the fitted concentration of half-maximal effect. Conditions: RealTime-Glo luminescence; max response: active compounds read low. In outline:
(§1)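 Viable HEK293 cells reduce a cell-permeant prosubstrate; the product diffuses out and is consumed by NanoLuc in the medium to give light. Compounds went in after a 5 h incubation and plates were read over the treatment course.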
A general note: In qHTS, concentration-response curves come from the screen itself.

The nature of assay [2]: A CellTox Green Cytotoxicity Assay to monitor cytotoxicity in HEK293 cells - 24 hour (AID 1224875). Note: nearly all actives have a fitted effect of over 45% in size. Note: potency is the fitted concentration of half-maximal effect. Conditions: CellTox Green fluorescence; series mostly up to 76.8 µM. In outline:
(§2)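 Fluorescence intensity, read at 0, 8, 16, 24, 32 and 40 h of compound treatment, reflected dye binding to DNA of dead HEK293 cells; compounds (23 nL, DMSO) were added 5 h after plating cells with reagent.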

Assay [3] can be described thus: qHTS RealTime-Glo MT Cell Viability Assay in HepG2 cells - 32 hour (AID 1224877). Note: nearly all actives have a fitted effect of over 55% in size. Note: potency is the fitted concentration of half-maximal effect. The note with it: RealTime-Glo luminescence; series mostly up to 76.8 µM. In outline:
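HepG2 cells were seeded at 600 cells/well together with NanoLuc luciferase and a cell-permeant prosubstrate, preincubated 5 h at 37 C/5% CO2, then pin-dosed with compounds in DMSO. Nonlytic luminescence from viable cells was read at each time point.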

Assay [4] can be described thus: A CellTox Green Cytotoxicity Assay to monitor cytotoxicity in HepG2 cells - 24 hour (AID 1224878). Note: nearly all actives have a fitted effect of over 45% in size. Note: potency is the fitted concentration of half-maximal effect. The note with it: CellTox Green fluorescence; series mostly up to 76.8 µM. In a few lines:
(§3)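 Using 1536-well format, dye-containing HepG2 suspension was seeded, allowed 5 h at 37 C/5% CO2, dosed by pintool with compounds, positive and negative controls, and imaged for fluorescence across 40 h.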

Assay [5] can be described thus: A CellTox Green Cytotoxicity Assay to monitor cytotoxicity in HepG2 cells - 40 hour (AID 1224879). Note: nearly all actives have a fitted effect of over 40% in size. Note: potency is the fitted concentration of half-maximal effect. Conditions: CellTox Green fluorescence; series mostly up to 76.8 µM. In outline: as §3
Assay [6] in a line: qHTS RealTime-Glo MT Cell Viability Assay in HEK293 cells - 0 hour (AID 1224880). Note: top concentration of the series differs between compounds; nearly all actives have a fitted effect of over 45% in size. Conditions: RealTime-Glo luminescence; series mostly up to 76.8 µM. In outline:
as §1

Assay [7] in a line: A CellTox Green Cytotoxicity Assay to monitor cytotoxicity in HEK293 cells - 32 hour (AID 1224881). Note: nearly all actives have a fitted effect of over 40% in size. Note: potency is the fitted concentration of half-maximal effect. The note with it: CellTox Green fluorescence; series mostly up to 76.8 µM. In a few lines:
as §2

A short description of assay [8]: A CellTox Green Cytotoxicity Assay to monitor cytotoxicity in HepG2 cells - 32 hour (AID 1224883). Note: nearly all actives have a fitted effect of over 50% in size. Note: potency is the fitted concentration of half-maximal effect. Conditions: CellTox Green fluorescence; series mostly up to 76.8 µM. In outline: as §3
The nature of assay [9]: A CellTox Green Cytotoxicity Assay to monitor cytotoxicity in HepG2 cells - 0 hour (AID 1224882). Note: nearly all actives have a fitted effect of over 35% in size. Conditions: CellTox Green fluorescence; series mostly up to 76.8 µM. In a few lines:
as §3

Assay [10] in a line: A CellTox Green Cytotoxicity Assay to monitor cytotoxicity in HepG2 cells - 16 hour (AID 1224876). Note: nearly all actives have a fitted effect of over 45% in size. The note with it: CellTox Green fluorescence; series mostly up to 76.8 µM. In outline:
as §3

A number with no mark means an inactive call. Records with an inconclusive call do not appear. Calls of active or inactive are those of the source. Calls come from the whole dose curve; as a rule, active = well fitted curve in the direction sought with a large enough effect in the repeat runs; inconclusive = weak or mixed curves; inactive = no such curve, though single readings can be large; an effect the other way counts as inactive or inconclusive.
% is set by controls: 0 for no effect and ±100 for the full control effect.

In the case of `CC/C=C\C/C=C\C/C=C\CCCCCCCC(=O)OC`, in assay [1], the max response is -12.1%. For the same compound, the Potency entry in [2], in [3], in [4], in assay [5], in [6] and in [7] was “inactive” each time. In addition, the Potency entry in assay [8] was “inactive”.

For `O=C1CCCCCCCCCCCCCC1`, in assay [1], the max response was -11.7%. The Potency in assay [2] and in [7] was 43.6 µM (active) each time. The Potency result in assay [3], in assay [6] and in assay [9] was “inactive” in each case.

Turning to `Clc1nc(C(Cl)(Cl)Cl)c(Cl)c(Cl)c1Cl`, the Potency is 0.011 µM (active) in assay [1], 43.6 µM (active) in assay [4], 43.6 µM (active) in [5] and 43.6 µM (active) in assay [8]. The Potency entry in [10], in assay [6] and in assay [9] was “inactive” throughout.

`CC/C=C(\C)C=O`: the max response in assay [1] was 4.52%. Besides, the Potency entry in assay [2], in assay [3], in [4], in [5], in [6] and in assay [7] was “inactive” each time. Further, the Potency entry in [9] and in assay [8] was “inactive” throughout.

Take `CCCC(=O)c1cc(O)c(O)cc1O`: the max response in assay [1] is 1.65%. The Potency entry in assay [2], in assay [3], in assay [5], in assay [6] and in assay [7] was “inactive” in each case.

Turning to `COc1cc(OC)nc(NC(=O)NS(=O)(=O)Nc2ccccc2C(=O)N(C)C)n1`, the max response in assay [1] was 6.33%. The Potency result in assay [2], in assay [3], in assay [4], in assay [5], in [6] and in assay [7] was “inactive” in each case. The Potency result in [8] is “inactive”.

As to `CN1CCN(CCCN2c3ccccc3Sc3ccc(C(F)(F)F)cc32)CC1`, the Potency in assay [1] was 23.9 µM (active); in assay [2], 23.9 µM (active); in assay [3] it was 23.9 µM (active); in assay [4], 21.3 µM (active); in assay [5] it was 23.9 µM (active); in assay [7] it was 23.9 µM (active). For the same compound, in [8], the Potency was 21.3 µM (active).

For `CC(C)=CCC[C@H](C)CC=O`, in assay [1], the max response is 11.6%. In addition, the Potency result in assay [10], in assay [3], in [4], in [5], in assay [6] and in [9] was “inactive” each time. Also, the Potency result in [8] is “inactive”.

For `O=C1CCC/C=C\CCCCCCCCCC1`, in assay [1], the max response is -5.39%. Moreover, the Potency result in assay [2], in assay [3], in assay [6] and in assay [9] was “inactive” throughout.

`Cc1c(Cl)c(=O)oc2cc(O)ccc12`: the Potency result in assay [2], in assay [10], in [3], in assay [4], in assay [5] and in [6] was “inactive” in each case. For the same compound, the Potency result in assay [7], in [9] and in [8] was “inactive” throughout.

Take `Nc1ccc(F)c([N+](=O)[O-])c1`: the max response in assay [1] is 4.61%. For the same compound, the Potency result in assay [2], in assay [3], in assay [4], in assay [5], in assay [6] and in assay [7] was “inactive” each time. Moreover, the Potency entry in assay [8] was “inactive”.

In the case of `CCOc1nc(F)cc2nc(S(=O)(=O)Nc3c(Cl)cccc3C(=O)OC)nn12`, the Potency entry in assay [2], in assay [10], in [3], in assay [4], in assay [5] and in assay [6] was “inactive” throughout. In addition, the Potency result in [7] and in assay [8] was “inactive” each time.

Take `CCOC(=O)C1=NN(c2ccc(Cl)cc2Cl)C(C)(C(=O)OCC)C1` (centres undefined): the Potency entry in [2], in assay [10], in assay [3], in assay [5], in [6] and in assay [7] was “inactive” in each case. In addition, the Potency result in assay [9] and in assay [8] was “inactive” throughout.

For `C/C=C/C(=O)OCC(C)C`, the Potency entry in [2], in [10], in assay [3], in [4], in [5] and in assay [6] was “inactive” in each case. In addition, the Potency result in assay [7] and in assay [8] was “inactive” throughout.

Turning to `CCCCCCCCSCc1cc(C)c(O)c(CSCCCCCCCC)c1`, the Potency entry in [2], in assay [10], in assay [3], in [4], in [5] and in [6] was “inactive” throughout. The Potency entry in assay [7] and in [8] was “inactive” throughout.

Turning to `ClC(c1ccccc1)(c1ccccc1)c1ccccc1`, the Potency entry in [2], in assay [10], in [3], in [4], in assay [5] and in assay [6] was “inactive” each time. Also, the Potency entry in assay [7], in [9] and in assay [8] was “inactive” each time.

Regarding `CCN(CC)c1ccc(C=O)cc1`, the Potency result in [2], in [10], in [3], in [4], in [5] and in assay [7] was “inactive” each time. The Potency entry in [9] and in [8] was “inactive” each time.

In the case of `C=Cc1ccc(O)c(OC)c1`, the Potency result in [2], in assay [10], in [3], in [4], in assay [5] and in [6] was “inactive” throughout. In addition, the Potency entry in assay [7], in [9] and in [8] was “inactive” throughout.

Source of the values: PubChem BioAssay (Tox21).
